Experimental data: PubChem BioAssay (NCI)
The panel holds about 79,000 compounds, 15% with a hit somewhere; the sample as a whole holds those more often. The source made the active and inactive calls. Cut-off read from the data, not from the text of the source: active = growth inhibition above about 70%; inactive = the rest. Residues, ends and D or L forms follow the SMILES beside them. *: point of attachment. CH2Cl = ClC*

Assays:
[1] = NCI Yeast Anticancer Drug Screen. Data for the rad52 strain (AID 147);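 note: 0% = growth of vehicle-treated control cultures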; conditions: S. cerevisiae rad52 mutant growth inhibition, stronger effect = higher value
In short: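 Yeast strain carrying a DNA damage repair alteration was exposed to test compounds. Growth inhibition was measured relative to vehicle-treated controls.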

[2] = NCI Yeast Anticancer Drug Screen. Data for the wt1 strain (AID 149);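 note: 0% = growth of vehicle-treated wt1 cultures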; conditions: S. cerevisiae wt1 strain (SPY 50644) growth inhibition, stronger effect = higher value
In short: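 Using yeast strain wt1, compound-induced growth inhibition was determined against vehicle-treated cultures.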

[3] = NCI Yeast Anticancer Drug Screen. Data for the rad50EPP+ strain (AID 151);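 note: 0% = growth of vehicle-treated control cultures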; conditions: S. cerevisiae rad50 mutant strain, stronger effect = higher value
In short: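 Yeast strain carrying rad50 alteration (rad50EPP+) exposed to compounds; growth inhibition measured relative to vehicle-treated controls.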

[4] = NCI Yeast Anticancer Drug Screen. Data for the mgt1 strain (AID 153); conditions: S. cerevisiae mgt1 mutant growth inhibition, stronger effect = higher value
In short: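 Yeast mgt1 strain (DNA repair/cell-cycle alteration panel) exposed to compounds; growth inhibition measured relative to vehicle-treated controls.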

[5] = NCI Yeast Anticancer Drug Screen. Data for the rad50 strain (AID 155);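 note: 0% = growth of vehicle-only cultures of the same strain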; conditions: S. cerevisiae rad50 strain growth inhibition, stronger effect = higher value
In short: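 Relative growth inhibition (compound vs vehicle) was measured in yeast with a defined repair-gene alteration.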

[6] = NCI Yeast Anticancer Drug Screen. Data for the mec2-1 strain (AID 157); conditions: S. cerevisiae mec2-1 strain, stronger effect = higher value
In short: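 mec2-1 yeast strain, carrying an alteration in DNA damage repair or cell cycle control, was exposed to compounds; growth inhibition was measured relative to vehicle-treated controls.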

[7] = NCI Yeast Anticancer Drug Screen. Data for the rad14 strain (AID 159);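 note: 0% = growth of vehicle-treated control cultures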; conditions: S. cerevisiae rad14 strain growth inhibition, stronger effect = higher value
In short: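 Screen for anticancer potential: a yeast strain altered in DNA damage repair is grown with compound, and reduced growth is quantified against vehicle controls.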

[8] = NCI Yeast Anticancer Drug Screen. Data for the sgs1 mgt1 strain (AID 161);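 note: 0% = growth of cultures given vehicle only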; conditions: S. cerevisiae sgs1 mgt1 strain, at 50.0 µM, stronger effect = higher value
In short: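 Percent growth inhibition was derived by comparing compound-exposed mutant yeast with vehicle-exposed cultures. The strain carries alterations in DNA damage repair.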

[9] = NCI Yeast Anticancer Drug Screen. Data for the cln2 rad14 strain (AID 165);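 note: 0% = growth equal to vehicle treated cultures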; conditions: S. cerevisiae cln2 rad14 strain, at 50.0 µM, stronger effect = higher value
In short: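 Yeast carrying cln2 and rad14 alterations (cell cycle control and DNA damage repair) were exposed to compounds. Growth inhibition was measured against vehicle-treated controls.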

[10] = NCI Yeast Anticancer Drug Screen. Data for the bub3 strain (AID 167); conditions: S. cerevisiae bub3 mutant strain, stronger effect = higher value
In short: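 Screening used yeast with an engineered genetic alteration affecting cell cycle control. Compound-exposed cultures were compared with vehicle cultures, and reduced growth was taken as inhibition.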

[11] = NCI Yeast Anticancer Drug Screen. Data for the wt2 strain (AID 169);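 note: 0% = growth of vehicle-treated yeast cultures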; conditions: S. cerevisiae wt2 strain growth inhibition, stronger effect = higher value
In short: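 Yeast cells were exposed to test compounds, and growth inhibition was measured relative to vehicle-treated controls.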

[12] = NCI Yeast Anticancer Drug Screen. Data for the mlh1 strain (AID 171);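 note: 0% = growth of vehicle-treated control cultures of the same strain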; conditions: S. cerevisiae mlh1 strain growth inhibition, stronger effect = higher value
In short: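 Yeast carrying a defined genetic alteration in DNA damage repair or cell cycle control were exposed to test compounds. Growth inhibition was measured relative to vehicle-treated controls.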

[13] = NCI Yeast Anticancer Drug Screen. Data for the sgs1 strain (AID 173);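 note: 0% = growth of vehicle-only control cultures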; conditions: S. cerevisiae sgs1 mutant, stronger effect = higher value
In short: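 Yeast mutant strains carrying defined defects in DNA damage repair or cell cycle control were exposed to test compounds. Growth inhibition was scored against vehicle-treated controls.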

[14] = NCI Yeast Anticancer Drug Screen. Data for the mlh1 rad18 strain (AID 175); conditions: S. cerevisiae mlh1 rad18 strain growth inhibition; at 50.0 µM; stronger effect = higher value
In short: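 Growth inhibition of the yeast strain was measured after compound exposure and expressed relative to vehicle-treated controls. The strain carries defined defects in DNA damage repair.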

[15] = NCI Yeast Anticancer Drug Screen. Data for the rad18 strain (AID 177); conditions: S. cerevisiae rad18 mutant growth inhibition, stronger effect = higher value
In short: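 Yeast carrying a defined DNA damage repair alteration were exposed to compounds. Growth inhibition was expressed relative to vehicle-treated controls.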

Measured: growth inhibition

CC(=O)NC(CC(C)C)C(=O)NC(Cc1ccccc1)C(=O)CCl (stereo not drawn) (Ac-Leu-Phe-CH2Cl; configuration not given here)
inactive: [1]; at 1.2 µM -3% | [1]; at 3.7 µM 1% | [1]; at 11.0 µM 9% | [1]; at 33.0 µM 27% | [2]; at 1.2 µM -2% | [2]; at 3.7 µM -5% | [2]; at 11.0 µM -5% | [2]; at 33.0 µM -4% | [2]; at 100.0 µM 37% | [3]; at 1.2 µM -3% | [3]; at 3.7 µM -4% | [3]; at 11.0 µM -1% | [3]; at 33.0 µM 9% | [3]; at 100.0 µM 52% | [4]; at 1.2 µM -5% | [4]; at 3.7 µM -5% | [4]; at 11.0 µM -6% | [4]; at 33.0 µM -2% | [5]; at 1.2 µM -3% | [5]; at 3.7 µM 1% | [5]; at 11.0 µM 6% | [5]; at 33.0 µM 25% | [5]; at 50.0 µM 7.1% | [6]; at 1.2 µM -4% | [6]; at 3.7 µM 0% | [6]; at 11.0 µM 3% | [6]; at 33.0 µM 21% | [6]; at 50.0 µM 33.4% | [7]; at 1.2 µM -5% | [7]; at 3.7 µM -4% | [7]; at 11.0 µM -2% | [7]; at 33.0 µM 3% | [7]; at 100.0 µM 36% | [8] 46.9% | [9] -31.9% | [10]; at 1.2 µM -1% | [10]; at 3.7 µM -2% | [10]; at 11.0 µM -4% | [10]; at 33.0 µM 6% | [10]; at 50.0 µM 53.7% | [11]; at 1.2 µM -4% | [11]; at 3.7 µM -3% | [11]; at 11.0 µM -2% | [11]; at 33.0 µM -1% | [12]; at 1.2 µM -4% | [12]; at 3.7 µM -3% | [12]; at 11.0 µM -1% | [12]; at 33.0 µM 5% | [13]; at 1.2 µM -3% | [13]; at 3.7 µM -4% | [13]; at 11.0 µM 1% | [13]; at 33.0 µM 15% | [14] 40.3% | [15]; at 1.2 µM -3% | [15]; at 3.7 µM -2% | [15]; at 11.0 µM 3% | [15]; at 33.0 µM 9%
active: [1]; at 100.0 µM 74% | [4]; at 100.0 µM 83% | [5]; at 100.0 µM 77% | [6]; at 100.0 µM 85% | [10]; at 100.0 µM 84% | [11]; at 100.0 µM 71% | [12]; at 100.0 µM 77% | [13]; at 100.0 µM 75% | [15]; at 100.0 µM 72%
